# Screening data deposited in PubChem BioAssay by National Center for Advancing Translational Sciences (NCATS).
# This is one part of a sample in which hits are shown more often than they occur.
# Cycloheximide cs: affects cycloheximide protein synthesis inhibition readout, counter-screen. cell reporter, cycloheximide protein synthesis inhibition counterscreen. max response, %. actives 12% (n = 300,000); in the data active = max response mostly above about 13%, no sharp cut-off; inactive = mostly below about 14%; also: read at 38.3 µM for the half of the compounds with a filed dose
# FBPA Giardia inh: Giardia lamblia aldolase inhibition; A8B2U2; purified Giardia FBPA; Potency, µM (titrated, usually from 59.6 µM), hits mostly inhibitors; actives 0.71% (n = 290,000); also: nearly all actives have a fitted effect of over 55% in size
#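 40 nM FBPA preincubated 10 min at RT with compound (up to 57.5 uM final), then substrate plus GAPDH/TPI/NAD/arsenate coupling and diaphorase/resazurin added. Fluorescence read after 20 min at RT, 525/598 nm.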
# RE007 growth inh: less growth of the S. pombe RE007 Vpr strain | actives 0.21% (n = 360,000) | AID 651644 | Potency, µM (titrated, usually from 92.2 µM), most hits filed as inhibitors | S. pombe RE007 Vpr strain, BacTiter-Glo ATP luminescence, 24 h; active = well fitted falling curve with a large enough effect; inconclusive = small, poorly fitted or top-dose-only effect; inactive = no such curve, though single readings can be large or run the other way; also: nearly all actives have a fitted effect of over 50% in size
#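 Fission yeast strain RE007, carrying one chromosomally integrated HIV-1 vpr copy, was seeded at OD 0.01 in PMG+AL medium with 23 nL pinned compound. After 24 h at 30 °C and 99% humidity, viability was read by BacTiter-Glo luminescence.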
# Shiga inhibitor: inhibitors of Shiga toxin in Vero cells. Vero cells, Shiga toxin protein synthesis inhibition reporter. inhibition, % at 38.7 µM. actives 9.2% (n = 290,000). AID 2315; in the data active = inhibition mostly above about 28%, no sharp cut-off; inactive = mostly below about 43%
# LmPK inh: blocks Leishmania mexicana pyruvate kinase activity; Q27686; purified LmPK, Kinase-Glo ATP luminescence, 1 h; Potency, µM (highest dose often 57.5 µM), hits mostly inhibitors; actives 0.37% (n = 290,000); AID 1721
# Target sequence (Q27686 whole entry, looked up): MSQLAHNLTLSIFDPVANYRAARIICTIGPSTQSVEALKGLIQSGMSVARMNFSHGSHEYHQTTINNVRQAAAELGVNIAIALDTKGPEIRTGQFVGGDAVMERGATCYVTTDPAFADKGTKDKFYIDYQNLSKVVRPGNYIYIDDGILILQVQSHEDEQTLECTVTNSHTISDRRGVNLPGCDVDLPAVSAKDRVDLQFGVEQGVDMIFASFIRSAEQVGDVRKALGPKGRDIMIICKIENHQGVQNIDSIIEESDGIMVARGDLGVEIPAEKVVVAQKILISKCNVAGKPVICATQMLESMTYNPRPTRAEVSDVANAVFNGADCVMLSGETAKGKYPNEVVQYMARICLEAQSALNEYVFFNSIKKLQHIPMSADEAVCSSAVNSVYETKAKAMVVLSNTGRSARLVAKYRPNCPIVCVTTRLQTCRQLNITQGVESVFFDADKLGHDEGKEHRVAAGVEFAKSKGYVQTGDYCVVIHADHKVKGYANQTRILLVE
#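 In 50 mM imidazole pH 7.2 with 7 mM MgCl2, LmPK (0.1 nM) turned over PEP (0.5 mM) and ADP (0.1 mM) for 1 h at room temperature. Luciferase read-out of ATP.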
# TbPYK inhibitor: inhibitors of Trypanosoma brucei pyruvate kinase. TbPYK enzyme, Kinase-Glo Plus ATP luminescence, 45 min. Potency, µM (highest dose often 76.8 µM), usual class: inhibitors. actives 0.12% (n = 410,000). AID 624173; also: nearly all actives have a fitted effect of over 50% in size
#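 Quantitative HTS: titrated library compounds versus trypanosomal pyruvate kinase in TEA buffer (pH 7.2) containing KCl, MgCl2, BSA and Tween-20. Reactions were initiated with ADP, 130 uM final. Kinase-Glo Plus luminescence was read after 45 min at RT.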
# A number is an active result; – = inactive; ? = inconclusive; · = not tested or not shown; + = active, no number; [ ] = remark or other dose. Unless noted, calls follow the shape of the dose curve; as a rule, active = well fitted curve in the direction sought with a large enough effect; inconclusive = small, poorly fitted or top-dose-only effect, or another doubt; inactive = no such curve, though single readings can be large; an effect the other way counts as inactive or inconclusive.
SMILES,Cycloheximide cs,FBPA Giardia inh,RE007 growth inh,Shiga inhibitor,LmPK inh,TbPYK inhibitor
O=S1(=O)N=C(c2ccccc2)C=C(c2ccccc2)N1,·,·,–,·,·,–
COCC(=O)N1CCCC(C(=O)c2ccc(-c3ccccc3)c(F)c2)C1 (stereo unspecified),28.3,–,–,–,–,–
CC(=O)Nc1cc(-c2ccc(N3CCN(C)CC3)cc2)cn2c(-c3cccc(C(C)=O)c3)cnc12,·,·,–,·,·,–
Cn1nc(C(C)(C)C)cc1C(=O)N1CCCCC1c1cc(C(=O)Nc2ccccc2Cl)no1 (stereo unspecified),·,·,–,·,·,–
Cc1oc(-c2ccc(C(=O)Nc3cc(F)ccc3F)cc2)nc1COc1ccccc1,·,·,·,·,·,–
O=C(O)c1ccc(CSc2nc3ccc(N4C(=O)C5C6C=CC(C6)C5C4=O)cc3s2)cc1 (stereo unspecified),–,–,–,–,–,–
C/C(CC(=O)Nc1ccccn1)=N\NC(=O)c1ccncc1,–,–,·,–,–,·
Cc1ccccc1OCCCC(=O)Nc1nccs1,–,–,–,–,–,–
CC1=CC(=O)C=CC1=Nc1ccc(N(C)C)cc1,·,·,–[18.4 µM],·,·,35µM
Cc1cccc(C)c1NC(=O)C1(C)CN(S(C)(=O)=O)CC(=O)N1CCc1c[nH]c2ccccc12 (stereo unspecified),·,·,–,·,·,·
CCOc1ccc(NC(=O)CSc2nccn2Cc2ccco2)cc1,31,–,–,41,–,–
Cc1ccc2c(c1)c1c(c(=O)n(-c3cccc(Cl)c3)c(=O)n1CC(=O)Nc1c(C)cccc1C)n2C,·,·,·,·,·,–
COc1cccc(/C=N/Nc2nc(Nc3ccccc3)nc(-n3nc(C)cc3C)n2)c1O,43.7,–,–,31.3,–,–
O=C(CC1SC(=NCCc2ccccc2)N(/N=C/c2cccs2)C1=O)Nc1ccc(Cl)cc1 (stereo unspecified),13,–,–,–,–,–
c1ccc(OCc2nnc(-c3ccccc3)o2)cc1,26.4,–,–,117.8,–,–
Cc1ccc(N(C(=O)CNC(=O)c2ccco2)C(C(=O)NC2CCCC2)c2cccnc2)c(C)c1 (stereo unspecified),–,·,–,–,–,–
O=C(N/N=C/c1ccccc1OCC(=O)N1CCCC1)C(=O)Nc1ccccc1F,33.1,–,–,+,?,–
O=C(CSCSCC(=O)Nc1ccc2c(c1)OCO2)Nc1ccc2c(c1)OCO2,–,–,–,–,–,–
COc1ccc(C(=O)Nc2cccc(S(=O)(=O)NCc3ccco3)c2)cc1,·,·,–,·,·,–
Cc1ccc(NC(=S)NCC23C=CC(O2)C2C(=O)N(c4ccc(C)cc4)C(=O)C23)cc1 (stereo unspecified),56,–,8.9µM,–,–,–
Cc1ccccc1CNC(=O)CN1C(=O)CCCc2ccccc21,·,·,·,·,·,–
CCOC(=O)c1cc(C#N)c(SCC(N)=O)[nH]c1=O,–,–,–,–,–,–
CCCC[C@H](NC(=O)[C@H](CO)NC(=O)[C@H](Cc1ccc(O)cc1)NC(=O)[C@H](CO)NC(C)=O)C(=O)N[C@@H](CCC(=O)O)C(=O)N[C@@H](Cc1cnc[nH]1)C(=O)N[C@H](Cc1ccccc1)C(=O)N[C@@H](CCCNC(=N)N)C(=O)N[C@@H](Cc1c[nH]c2ccccc12)C(=O)NCC(=O)N[C@@H](CCCCN)C(=O)N1CCC[C@H]1C(=O)N[C@H](C(N)=O)C(C)C,–,–,·,–,·,·
CN1C(=O)c2ccccc2Sc2ccc(NC(=O)c3ccccc3F)cc21,·,·,·,·,·,–
C=CCN=C(NC#N)SCc1ccccc1,–,–,–,–,–,–
SMILES,Cycloheximide cs,FBPA Giardia inh,RE007 growth inh,Shiga inhibitor,LmPK inh,TbPYK inhibitor
COc1ccc(/C=C2\CCc3ccccc3C2=O)cc1OC,52,–,–,139,–,–
CC(C)CO/N=C1/C[C@@H](O)[C@@H](O)[C@@H]2[C@@H]3C(=O)N(C4CCCCC4)C(=O)[C@H]3CC[C@@H]12,·,–[12.9 µM],·,·,·,·
Cc1noc(C)c1-c1ccc2ncnc(NCc3cccc(C(F)(F)F)c3)c2c1,–,–,·,–,·,·
CSCCC(C(=O)Nc1c(C)cccc1C)N1CCN(C/C=C/c2ccccc2)CC1 (stereo unspecified),·,·,–,·,·,–
CCOC(=O)c1cnn(-c2ccccn2)c1N,63,–,–,99,–,–
O=C(O)c1cccc(-c2csc(C(O)c3cccc(Cl)c3)n2)c1 (stereo unspecified),·,·,–,·,·,–
CC1CCc2nc(/C(C#N)=C/c3ccncc3)sc2C1 (stereo unspecified),38,–,–,96,–,–
CC(C)CCn1cnc2c(cnn2-c2ccc(F)cc2)c1=O,36,–,–,60,–,–
O=C1NC(=O)c2cc(NC(=O)C3COc4ccccc4O3)ccc21 (stereo unspecified),–,–,–,–,–,–
COCCn1c(SCC(=O)c2cc(C)n(C)c2C)nc2ccccc2c1=O,11,–,–,–,–,–
O=C1CCC(=O)N1CCSC(=S)N1CCOCC1,–,–,–,41,–,–
O=c1cc(-c2ccc(F)cc2)oc2ccccc12,·,·,–,·,·,–
Nc1nc(SCc2ccc(Br)cc2)n[nH]1,27,–,–,53,–,–
COCCn1c(C)cc(C2=NNC(=NC(C)(C)C)SC2)c1C,–,–,–,–,–,–
COc1ccc(-c2ccc(CNc3ccc4[nH]c(=O)[nH]c4c3)o2)cc1Cl,·,·,·,·,·,–
COc1ccc(-c2cc3nc4n(c(=O)c3s2)CCC4)cc1,33,–,–,91,7.1µM,–
COc1ccc(NC(=O)NCc2ccncc2)cc1,–,–,–,–,–,–
Cc1ccc(-n2ncc3c(SCC(=O)Nc4cc(C)on4)ncnc32)c(C)c1,–,–,–,–,–,–
Clc1cccc(Cl)c1CSc1nnc(-c2sccc2-n2cccc2)o1,20,–,–,95,–,–
O=C(/C=C/c1ccccc1)Nc1ccc(C(=O)N2CCCCC2)cc1,–,–,–,44.4,–,–
O=C(COC(=O)CNC(=O)c1cccc([N+](=O)[O-])c1)Nc1nc2ccccc2s1,15,–,·,–,–,–
CCCCCn1c(=O)c2c(nc3n2CCN3c2ccc(Br)cc2)n(C)c1=O,·,·,·,·,·,–
CCOc1ccc(NC(=O)CN(C)C(=O)/C=C/c2ccco2)cc1OCC,·,·,–,·,·,–
Cc1ccccc1C(=O)Nc1ccccc1-c1nnn(CC(=O)Nc2ccc3c(c2)OCCO3)n1,38.3,–,–,–,–,–
CC(/C=C/c1ccccc1)=N\NC(=S)NC(C)C,82,–,–,99,–,–
CCSc1nnc2ccc(-c3cccs3)nn12,–,–,–,–,–,–
CCN(CC)C(=O)COc1c(-c2ccco2)oc2ccccc2c1=O,–,–,–,–,–,–
Cn1c(-c2ccc3ccccc3n2)nc2cnccc21,27,–,–,49,–,–
O=C(O/N=C1\CCCc2ccccc21)c1ccc(F)cc1,16,–,–,21,–,–
